Laboratory results taken from PubChem BioAssay.

Test: hepatitis C replication reporter changes, two-sided – Huh7 cells, luciferase reporter, HCV replication inhibitor project, primary screen (AID 1109);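 note: huh7 hepatoma cells harbouring a luciferase neomycin HCV replicon reporter; luciferase luminescence as measure of HCV replicon replication; test concentration not given here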
Conditions: Huh7 HCV replicon luciferase reporter, 48 h; higher = more signal

Structure (SMILES)	z-score
C=CCN1C(=O)[C@@]2(Cc3ccccc3)N=C(c3ccc(OCCCO)cc3)O[C@H]2c2ccccc21	-2.44
CC(=O)Nc1ccc([C@H]2[C@H](C)CC[C@H]3C(=O)N4[C@@H](CC[C@@H](C)[C@@H]4c4ccc(NC(C)=O)cc4)C(=O)N32)cc1	-0.288
COc1cc2c(cc1OC)CN(C(=O)[C@@H]1[C@H]3C(=O)O[C@H](c4ccccc4)[C@H](c4ccccc4)N3[C@H](c3ccccc3OCCO)[C@@]13C(=O)Nc1ccccc13)CC2	-2.02
CCOC(=O)C[C@H]1[C@H](OC(=O)Cc2ccc3c(c2)OCO3)[C@@H](NC(=O)c2ccc3ccccc3c2)c2cc(OCCCO)ccc2N1C(=O)Cc1ccc(OC)cc1	-1.74
CO[C@@H]1COC(=O)[C@H](C)NC(=O)CC=C[C@@H](C)[C@H](OC)COC(=O)[C@H](C)NC(=O)CC=C[C@H]1C	-0.0787
CO[C@H]1COC(=O)CC=C[C@H](C)COC(=O)[C@@H](OCc2ccccc2)C=C[C@@H]1C	0.165
CCCC[C@@H]1C[C@H]1[C@@H](NC(=O)c1ccccc1)c1ccccc1C(F)(F)F	-0.696
CO[C@@H]1COC(=O)[C@H](C)NC(=O)CC=C[C@@H](C)[C@H](NS(=O)(=O)c2ccc(C)cc2)COC(=O)CC=C[C@@H]1C	0.108
CC(=O)NCCCC[C@@H]1NC(=O)[C@H]2C[C@@H](C(=O)NCCCCCCN(C)C)[C@@H](c3cccc(OCCO)c3)N2C1=O	1.33
NC(=O)NCC#Cc1ccc2c(c1)[C@]1(C(=O)N2)[C@H](c2ccccc2OCCO)N2[C@H](c3ccccc3)[C@H](c3ccccc3)OC(=O)[C@H]2[C@@H]1C(=O)N1CCN(c2ncccn2)CC1	-0.729
C[C@]1(C(=O)NCc2ccccc2)c2ccccc2C(=O)N(Cc2cc(C(F)(F)F)cc(C(F)(F)F)c2)[C@H]1c1ccc(CO)cc1	-2.06
C=C(COC)/C(=C/C[C@@H](OC(C)=O)c1cccc(OCCO)c1)c1cc(C(=O)OC)ccc1OC	-0.72
COC(=O)[C@H]1[C@@H]2COc3ccccc3[C@H]2N[C@H]1C(=O)OC	-0.591
CCc1cccc(NC(=O)O[C@H]2[C@H](OC(=O)Nc3ccccc3)[C@@H](OC(=O)Nc3ccccc3)[C@@H](OC)O[C@@H]2CO)c1	-3.51
C=CCN1C(=O)[C@]2(O[C@H](CCn3cc(CCO)nn3)[C@@H]([Si](C)(C)c3ccc(OC)cc3)[C@@H]2C)c2cc(NC(=O)c3ccc(OC)cc3)ccc21	-3.44
C=C(COC)/C(=C/C[C@H](OC(C)=O)c1ccc(OCCO)cc1)c1cnc2ccccc2c1	-0.773
[N-]=[N+]=NCc1ccccc1C[C@]1(C(=O)N2CCCCC2)N=C(c2ccc(OCCCO)cc2)O[C@H]1c1ccccc1CN=[N+]=[N-]	-2.73
CO[C@H]1O[C@H](CO)[C@@H](OC(=O)Nc2ccccc2)[C@H](OC(=O)Nc2ccc3c(c2)OCO3)[C@@H]1OC(=O)Nc1ccc2c(c1)OCO2	-0.245

Structure (SMILES)	z-score
CCOC(=O)C1=C[C@@H](c2ccccc2)N(S(=O)(=O)c2ccc(C)cc2)[C@H]1c1ccc(F)cc1	-1.97
CCCC=C(CCC)[C@@H](NC(=O)c1ccc(C(F)(F)F)cc1)c1ccccc1	-1.43
COC(=O)C[C@H]1O[C@]2(C(=O)N(Cc3ccccc3)c3ccc(I)cc32)[C@@H](C)[C@@H]1[Si](C)(C)c1ccc(OC)cc1	0.486
CCC(=O)[C@]12O[C@@]3([C@@H]4C(=O)OCC[C@@H]41)N(CC)C(C)=C(C(=O)OC)[C@@H](c1ccccc1)N3C2=O	-0.206
COCCOC(=O)N1C(=O)[C@@]2(c3cc(C#CC4=CCCCC4)ccc31)[C@H](c1ccc(O)cc1)N1[C@H](c3ccccc3)[C@H](c3ccccc3)OC(=O)[C@H]1[C@@H]2C(=O)N1CCCCCCC1	-0.387
O=C(CS)NCCCCCNC(=O)[C@H]1C[C@H]2C(=O)N3CCC[C@H]3C(=O)N2[C@H]1c1ccc(O)cc1	0.0187
CSCC[C@@H]1NC(=O)CC=C[C@@H](C)COC(=O)[C@H](CCSC)NC(=O)CC=C[C@@H](C)COC1=O	-0.116
COCCOC(=O)N1C(=O)[C@@]2(c3cc(C#CCNC(N)=O)ccc31)[C@H](C(=O)N1CCCCCCC1)[C@H]1C(=O)O[C@H](c3ccccc3)[C@H](c3ccccc3)N1[C@@H]2c1ccccc1OCCO	-2.1
O=C1O[C@H](c2ccccc2)[C@H](c2ccccc2)N2[C@H]1[C@@H](C(=O)Nc1nc3ccccc3s1)[C@]1(C(=O)Nc3ccc(C#CC4(O)CCCCCC4)cc31)[C@H]2c1ccc(O)cc1	-0.733
CC[C@H]1C2=C3C(CC[C@H]4C(OC)OC[C@](C)([C@@H]34)N(C(=O)OC(C)(C)C)C2)C(CO)C1CO (stereo partly specified)	-0.996
CC(C)(C)OC(=O)CC[C@@]1(C(=O)NCc2ccccc2)N=C(c2ccc(OCCCO)cc2)O[C@@H]1c1ccccc1	-3.13
CC(C)[Si](OCC[C@H]1O[C@]2(C(=O)N(Cc3ccccc3)c3ccccc32)[C@@H](C)[C@@H]1[Si](C)(C)O)(C(C)C)C(C)C	-1.22
C[C@H]1COC(=O)[C@H](Cc2ccccc2)NC(=O)[C@@H](C)COC(=O)[C@H](Cc2ccccc2)NC1=O	-0.0223
COc1ccc([Si](C)(C)[C@H]2[C@H](CC(=O)N3Cc4ccccc4C[C@H]3CO)O[C@@]3(C(=O)N(Cc4cccc(N5CCOC5=O)c4)c4ccccc43)[C@@H]2C)cc1	-3.42
CO[C@H]1COC(=O)[C@@H](OCc2ccccc2)C=C[C@H](C)[C@@H](OC)COC(=O)[C@H](OCc2ccccc2)C=C[C@@H]1C	0.512
C=C(COC)C(=O)CC[C@H](OC(=O)c1ccccc1-c1ccccc1C(=O)O)c1cccc(OCCO)c1	-3.1
Cc1ccc(S[C@]2(C(=O)O)CC(=O)N(Cc3ccccc3)[C@@H]2c2ccc(CO)cc2)cc1	0.764
O=C(O)[C@@H]1Cc2c([nH]c3ccccc23)[C@@H](c2ccccc2)N1	-0.161
